# Source: PubChem BioAssay (Broad Institute)
# aSyn 5UTR act: Activators via SNCA 5'UTR binding, MLPCN | alpha-synuclein 5'UTR reporter, activators screen | activity score, % (tested at 7.5 µM), hits read low | actives 7.1% (n = 300,000) | AID 1814; in the data active = activity score below about -60%
# * hit, by the source's call. The list is a sample of the results.
SMILES,aSyn 5UTR act
Cc1ccc(Nc2ccc(S(=O)(=O)N3CCOCC3)cc2[N+](=O)[O-])c(C)c1,-62*
Cc1c(C(=O)Nc2ccc3c(c2)CCC3)cccc1[N+](=O)[O-],-204*
CCOC(=O)/C(C#N)=C/c1c[nH]c2ccccc12,-66*
O=C(NNC(=S)NC1CCCCC1)c1ccc(Cl)s1,-62*
C/C(=N\NC(=O)c1nn(C)c(C)c1Br)c1ccc(NC(=O)c2ccoc2C)cc1,-115*
c1ccc2c(c1)Cc1cc3ccccc3nc1-2,-102*
Cc1ccsc1C(=O)NCCc1nnc2ccccn12,-78*
CC1CCCCN1C(=O)CSc1nnc(-c2ccco2)o1 (stereo unspecified),-136*
Cc1[nH]nc(SCC(=O)N2CCCCC2)c1[N+](=O)[O-],-92*
Cc1ccc(C(=O)CSc2ccccn2)cc1,-191*
O=C(Nc1ccc(-c2nc3ccccc3[nH]2)cc1)C1CCCO1 (stereo unspecified),77
COC(=O)c1ccc2c(c1)C(C)(C)C(/C=C/c1ccc(O)cc1)=[N+]2C,119
COc1ccc(OCc2cc(C(=O)N3CCCC(CO)C3)no2)c2ccccc12 (stereo unspecified),-102*
O=C(Nc1ccc(Cl)cc1)c1ccc2c(c1)OCO2,-84*
CCn1c(-c2ccccc2)csc1=Nc1ccc(O)cc1,-139*
CC(=O)NC(c1ccc(C(C)C)cc1)c1ccc2cccnc2c1O (stereo unspecified),67
CCCn1cnc2c(sc3nc4c(cc32)CSC(C)(C)C4)c1=O,-105*
CS(=O)(=O)Nc1ccc(C(=O)Nc2ccc3c(c2)OCCO3)cc1,-169*
CN1CCN(c2ccc(NC(=S)NC(=O)c3cccc4c(Cl)cccc34)cc2)CC1,-128*
O=C(COc1ccccc1)Nc1ccc(Cl)cn1,-114*
CCOC(=O)Cn1cnc2c(cnn2-c2ccc(Cl)cc2)c1=O,-65*
COc1ccc(/C=C2\SC(=S)N(CCCC(=O)NNC(=O)c3ccccc3O)C2=O)cc1,75
Cc1ccc(-n2cnc3sc(C)c(C)c3c2=O)cc1,-98*
Cc1ccc(NC(=O)c2cccnc2)cc1C,-104*
Cc1ccc(-c2cc3nc(-c4ccccc4)cc(N)n3n2)cc1,-236*
SMILES,aSyn 5UTR act
Cc1ccc(C(=O)Nc2ccc(NC(=O)c3ccco3)c(C)c2)cc1,-67*
Clc1ccc(-c2nnc(CCc3ccccc3)o2)c(Cl)c1,-155*
N/C(Cc1cccs1)=N\OC(=O)COc1ccccc1,-77*
Cc1ccc(NC(=O)/C(CN(C)C)=N\O)cc1,-89*
O=C(Nc1ccc(/C=C/c2nc3ccccc3o2)cc1)c1ccc(F)cc1,-117*
COc1ccc(-c2[nH]ncc2CN2CCC(O)(c3ccc(Cl)cc3)CC2)cc1,87
Clc1ccc(/C=C/c2ncc[nH]2)c(Cl)c1,-169*
CCCCCCCCCCOC(=O)Cn1c(COc2ccccc2OC)[n+](C)c2ccccc21,81
Clc1ccccc1CONc1ncnc2nonc12,-91*
Cc1nc2ccc(NC(=S)NCc3ccccc3)cc2nc1C,-80*
CN(C)CCSc1nnc(-c2ccccc2)o1,-71*
Cc1ccccc1OCc1n(CC(=O)OC2CC(C)CCC2C(C)C)c2ccccc2[n+]1C (stereo unspecified),85
O=C(Nc1sc(-c2ccccc2)cc1C(=O)O)c1ccccc1,-100*
CC(=O)Nc1ccc(/C=N/Nc2nncc3ccccc23)cc1,-126*
CC1(C)CC(=O)c2sc(N3CCCCC3)nc2C1,-91*
C(=N\Nc1ccccn1)/c1ccc(N2CCOCC2)cc1,-182*
O=C(O)COc1cccc2ccccc12,-65*
C=CCOc1c(Br)cc(/C=N/Nc2ccc(C(=O)O)cc2)cc1OCC,-123*
O=C(CNC(=S)NC(=O)c1ccco1)c1ccccc1,-80*
O=C(/C=C/c1cnc2ccccc2n1)NC12CC3CC(CC(C3)C1)C2,-140*
O=[N+]([O-])c1cc([N+](=O)[O-])c2c(=Nc3ccccc3)n(-c3ccccc3)n(O)c2c1,-77*
Cc1ccccc1C(=O)NC(CC(C)C)C(=O)OCc1cc(=O)n2cc(Br)ccc2n1 (stereo unspecified),-73*
CCc1nc(SCc2ccc(OCC(C)C)cc2)n[nH]1,-102*
Cc1ccc(NC(=O)Nc2ccc(Cl)c(Cl)c2)nc1,-90*
O=C(Nc1cc2c(cc1Cl)OCCCO2)c1ccco1,-144*
SMILES,aSyn 5UTR act
COc1ccc(/C=C2\SC(=O)N(CCNC(=O)Cc3coc4cc(OC)ccc34)C2=O)cc1,-70*
COc1ccc(C(C)NC(=O)Nc2ccc(C(C)=O)cc2)cc1OC (stereo unspecified),-100*
Cc1ccc(-c2cc(=O)c3cc(Cl)ccc3[nH]2)cc1,-92*
O=C(Cc1cccc2ccccc12)Nc1ccc2c(c1)C(=O)NC2=O,-65*
NC(=O)c1ccc(-n2nnnc2Oc2ccccc2C(=O)N2CCOCC2)cc1,-108*
Cc1nc(NC(=O)c2ccc(Br)o2)ccc1Br,-151*
Cc1cc(C(=O)OC(C(=O)Nc2ccc(C)c(Cl)c2)c2ccccc2)c(C)o1 (stereo unspecified),-68*
O=C(CSc1cccs1)NCCc1ccccc1,-64*
NC(=O)C(C(=O)/C=C/c1ccc(Cl)cc1)=C1SCCS1,-114*
COC(=O)/C(=C1/Oc2ccc(C(C)(C)C)cc2S1)C(F)(F)F,-224*
COc1cccc(C(=O)Nc2ccccc2F)c1,-73*
